# Measurements published in the supplement of paper PMC8699584.
# ± gives the standard deviation of the averaged measurements.
# What was measured:
# [1] = test system: Molm13; test: cell viability relative to DMSO control (bortezomib = 0%); higher = less growth inhibition; details: 10 nM; 72 h
# Procedure, shortened: (§1)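 Acute myeloid leukemia cells were plated at 1000 cells per well in 50 µL onto a 679-compound library of approved and investigational agents in 384-well plates and exposed to a single 10 nM dose for 72 h, in duplicate. Cell viability was measured by CellTiter-Glo luminescence on an EnVision reader. Readings were scaled to percentages by per-plate linear regression, with DMSO-treated cells set at 100% and positive-control-treated cells at 0%.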
# [2] = test system: Mv4-11; test: as above; details: 10 nM; 72 h
# Procedure, shortened: as §1
SMILES,cell viability [1],cell viability [2]
N#C/C(=C\c1ccc(O)c(O)c1)C(N)=S,91.3 ± 7.4%,104 ± 2.4%
COc1ccc2c(c[n+](C)c3c4cc5c(cc4ccc23)OCO5)c1OC [Chelerythrine (chloride)],106 ± 10%,108 ± 1.4%
O=c1[nH]c2ccccc2n1C1CCN(Cc2ccc(-c3[nH]c4cc5ncnc5cc4nc3-c3ccccc3)cc2)CC1 [AKT inhibitor VIII],103 ± 12%,103 ± 5.7%
CC(=O)OC(C)(C)/C=C/C(=O)[C@](C)(O)[C@H]1[C@H](O)C[C@@]2(C)[C@@H]3CC=C4[C@H](C[C@H](O)C(=O)C4(C)C)[C@]3(C)C(=O)C[C@]12C [Cucurbitacin B],61.7 ± 0.99%,82.9 ± 4.3%
CC(C)=CCC[C@](C)(O)[C@H]1CC[C@]2(C)[C@@H]1[C@H](O)C[C@@H]1[C@@]3(C)CC[C@H](O[C@@H]4O[C@H](CO)[C@@H](O)[C@H](O)[C@H]4O)C(C)(C)[C@@H]3CC[C@]12C [Ginsenoside Rh2],116 ± 2.1%,111 ± 2.3%
CC(C)(C)c1cc(C=C(C#N)C#N)cc(C(C)(C)C)c1O [Tyrphostin 9],96.2 ± 18%,99.7 ± 4.1%
COc1cc([C@@H]2c3cc4c(cc3[C@H](O)[C@H]3COC(=O)[C@@H]23)OCO4)cc(OC)c1OC [Picropodophyllin (PPP)],98.4 ± 8.1%,109 ± 3.8%
Cc1ccccc1-n1c(Cn2cnc3c(N)ncnc32)nc2cccc(C)c2c1=O,108 ± 13%,111 ± 5.5%
COC(=O)C1(OC)CC2OC1(C)n1c3ccccc3c3c4c(c5c6ccccc6n2c5c31)C(=O)N(C)C4 (stereo unspecified),115 ± 6.2%,109 ± 2%
CC(=O)N[C@H]1[C@@H](O[C@@H]2O[C@H](CC(O)[C@H]3O[C@@H](n4ccc(=O)[nH]c4=O)[C@H](O)[C@@H]3O)[C@H](O)[C@H](O)[C@H]2NC(=O)/C=C/CC(C)C)O[C@H](CO)[C@@H](N)[C@@H]1O (stereo partly specified) [Tunicamycin],105 ± 14%,103 ± 3.8%
COC[C@H]1OC(=O)c2coc3c2[C@@]1(C)C1=C(C3=O)[C@@H]2CCC(=O)[C@@]2(C)C[C@H]1OC(C)=O [Wortmannin],114 ± 9%,110.22 ± 0.09%
C/C(O)=C(\C#N)C(=O)Nc1cc(Br)ccc1Br,108 ± 6.6%,114 ± 7.8%
COc1ccc2c(c[n+](C)c3c4cc5c(cc4ccc23)OCO5)c1OC [Chelerythrine chloride],115 ± 13%,112 ± 6.5%
Cc1ccccc1-n1c(Cn2ncc3c(N)ncnc32)nc2cccc(C)c2c1=O,117 ± 1.4%,117 ± 14%
O=C([O-])C(Cl)Cl.[Na+] [Sodium†Dichloroacetate],74 ± 24%,110.7 ± 0.021%
CN[C@@H]1C[C@H]2O[C@@](C)([C@@H]1OC)n1c3ccccc3c3c4c(c5c6ccccc6n2c5c31)C(=O)NC4 [Staurosporine],11.9 ± 18%,5.41 ± 3.4%
O=C(O)c1nn(Cc2ccc(Cl)cc2Cl)c2ccccc12 [Lonidamine],123 ± 1.8%,120 ± 4.8%
COc1ccc(N(C(=O)Oc2c(C)cccc2C)c2ccnc(Nc3ccc(N4CCN(C)CC4)cc3)n2)c(OC)c1,94.5 ± 18%,108 ± 5.2%
